Screens: PubChem, several laboratories
S1P4 agonist – agonists of human S1P4 receptor; AID 1509; S1P4-expressing cell line, agonist reporter assay; 220,000 tested, 0.35% active; activation, % at 4.98 µM; O95977; in the data active = activation above about 11%;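 note: 0% = DMSO vehicle and 100% = reference agonist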
Target sequence (O95977 whole entry, looked up): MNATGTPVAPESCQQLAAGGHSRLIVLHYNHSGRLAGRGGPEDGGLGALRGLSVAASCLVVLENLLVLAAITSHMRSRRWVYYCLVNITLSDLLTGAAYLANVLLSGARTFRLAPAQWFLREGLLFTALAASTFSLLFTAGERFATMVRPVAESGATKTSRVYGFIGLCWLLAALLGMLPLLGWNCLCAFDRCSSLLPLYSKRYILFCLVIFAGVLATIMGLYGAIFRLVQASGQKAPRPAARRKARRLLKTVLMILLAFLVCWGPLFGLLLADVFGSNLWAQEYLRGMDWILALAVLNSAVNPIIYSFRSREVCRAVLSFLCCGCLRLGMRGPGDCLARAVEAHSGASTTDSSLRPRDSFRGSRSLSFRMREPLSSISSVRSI
S1P3 antag – blocks the human S1P3 receptor. Q99500. CHO S1P3 NFAT-BLA reporter, FRET fluorescence, antagonist mode. inhibition, % at 4.98 µM. 170,000 tested, 0.27% active. AID 485;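 active = inhibition above the plate cutoff, the mean inhibition of test wells on that plate plus 3 SD, cut at about 28% in these data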;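 note: cells challenged with S1P at its EC80 of 0.8 µM; blue over green emission ratio from cleaved BLA substrate after 4 h stimulation; 0% = S1P-stimulated wells and 100% = unstimulated DMSO-only wells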
KCC2 mod – KCC2 (human) Cl- transport modulation | Q9H2X9 | KCC2 cells, thallium flux FluoZin-2 fluorescence | B-score of Tl+ flux slope (higher = more flux/activation; lower = inhibition) at 10 µM | 190,000 tested, 2.2% active;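 active = thallium flux slope and its plate-corrected score both differing from the plate sample mean at a set confidence after two filtering rounds, in either direction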;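 note: slope of fluorescence scaled to starting intensity during 10 to 20 s after thallium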
ROMK mod – human ROMK K+ channel modulation, primary screen; AID 1918; 130,000 tested, 2% active; B-score at 10 µM; Tet-inducible ROMK, thallium flux fluorescence; actives lie on both sides;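 active = signal ratio slope over the read window, or its plate-corrected B-score, at least 3 SD from the plate mean, either direction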;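 note: B-score of the F/F0 ratio slope over 7 to 12 s after thallium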
RAM network inh – blocks the yeast RAM network. inhibition, % at 50 µM. S. cerevisiae dse1pr::URA3 reporter, 5-FOA growth OD615, 2 d; analog-sensitive cbk1-as2 kinase mutant strain. AID 868. 190,000 tested, 1.8% active;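 active = inhibition above a set limit, 3 SD over mean compound inhibition, cut at about 8.4% in these data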;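 note: 0% = DMSO-only wells with no growth and 100% = 10 µM 1-NA-PP1 full growth; inhibition rescues growth on 5-FOA so higher OD means more RAM inhibition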
S1P4 antagonist – human S1P4 receptor antagonism | 220,000 tested, 0.26% active | AID 1510 | S1P4-expressing cells, antagonist mode, reporter read-out | inhibition, % at 4.98 µM; in the data active = inhibition above about 29%;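 note: 0% = wells stimulated with agonist and 100% = vehicle wells without agonist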
ROMK hit retest – human ROMK channel modulation, retest confirmation. shares compounds with ROMK mod. ROMK thallium flux, fluorescence ratio; hits give low values. normalized thallium flux (F/F0 slope) at 10 µM. 3,000 tested, 54% active. AID 1917;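 active = Flux at 10 µM at least 3 SD below or above vehicle control mean in one or both replicates; inconclusive = no clear call, values can overlap the other calls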
The depositor's hits bear a star; ? = inconclusive; . = no result shown. This is a sample that favours compounds with a hit; in the whole collection about 5.1% have one here.

SMILES	S1P4 agonist	S1P3 antag	KCC2 mod	ROMK mod	RAM network inh	S1P4 antagonist	ROMK hit retest
CCCCn1cnc2c(c(-c3ccccc3)c(-c3ccccc3)n2Cc2ccco2)c1=N	-0.3	8.5	-0.962	.	.	10.7	0.03*
CCn1c(=O)cc(SCC(=O)NCc2ccco2)c2ccccc21	0.2	25.5	-0.0781	3.52*	2.3	-2.6	0.0854
CC(=O)N/N=C/c1cc(C(C)(C)C)cc(/C=N/NC(C)=O)c1O	0.0	11.2	1.94	-3.04*	-2.0	-3.8	0.0554*
CCS(=O)(=O)N1CCC(C(=O)NCCN2CCOCC2)CC1	0.7	-26.4	1.28	0.219	1.2	6.0	.
CC1CCCCN1C(=S)NCc1ccco1 (stereo not given)	1.5	-1.8	-0.121	0.603	1.4	-8.4	.
COC(=O)[C@H](CCSC)NC(=O)Nc1ccc(C(C)C)cc1	0.9	3.9	-0.562	-0.385	-0.7	-0.4	.
Cc1ccc(Cn2ccc(=O)c(Cc3c(Cl)cccc3Cl)c2C)cc1	2.5	.	.	.	0.4	-25.2	0.049*
CCC1(C)Cc2ccccc2-c2nc(NCCCO)[nH]c(=O)c21 (stereo not given)	-0.6	-7.1	0.086	.	.	-10.1	.
CC(c1ccco1)N(C(=O)c1ccccc1NS(=O)(=O)c1cccc([N+](=O)[O-])c1)c1ccccn1 (stereo not given)	1.2	-7.6	0.239	-0.214	4.9	-6.6	.
O=C1NC(=S)S/C1=C\c1coc2ccc(O)cc2c1=O	1.0	-7.0	-5.69	.	.	-6.1	0.0319*
CC(C)(C)C(=O)N1CCN(c2nc3ccccc3o2)CC1	2.2	-5.3	-0.0791	0.141	-1.2	-10.5	.
O=C(C[n+]1cc(-c2ccc(Cl)cc2)n2c1CCC2)Nc1nc(-c2ccc(F)cc2)cs1	-1.8	6.4	-3.07	-5.82*	.	12.6	0.0506*
COc1cc(/C=N/OCC(=O)NC2CCCCC2)ccc1OCc1ccccc1	-2.0	-5.8	-0.543	-0.0215	7.2	12.1	.
C/C(=N\NC(=O)c1cc2ccccc2cc1O)c1cc2ccccc2o1	2.1	-8.3	.	.	.	-26.1	0.127*
COc1cc(CNCCc2ccccc2)ccc1OCc1ccc(Cl)nc1	2.3	.	0.328	-3.75*	0.1	-7.5	0.057*
O=C(Nc1ccccc1)Nc1ncc([N+](=O)[O-])s1	0.8	-8.0	-1.39	-1.77	3.3	-5.6	0.064*
Cc1noc(C)c1COc1cccc(C(=O)NC(C)(C)C)c1	-0.1	-4.2	-0.0192	-0.272	-0.4	-10.5	.
Cc1cc2ncn(CC3CC3(Cl)Cl)c2cc1C (stereo not given)	-1.5	-15.3	0.547	.	-0.1	12.4	.
Cc1ccccc1C1=NC(C(F)(F)F)(C(F)(F)F)c2c(n(C)c(=O)n(C)c2=O)N1	-0.2	-1.4	-0.0738	.	0.2	-18.8	.
CC(C(=O)O)n1c(-c2ccn[nH]2)n[nH]c1=S (stereo not given)	1.2	-4.7	0.813	.	.	-1.9	.
COC(=O)c1c(NC(C)=O)sc(Cc2ccccc2)c1C	-2.4	.	.	.	5.9	-20.1	.
Cc1ccc(-c2csc(NC(=O)C[n+]3cc(-c4ccccc4)n4c3CCC4)n2)cc1	0.4	11.7	-2.29	-6.15*	.	-16.7	0.0601*
CCN(CC)CCCNc1nc(-c2ccccc2)nc2ccccc12	0.1	.	-0.0424	-0.988	1.8	-12.5	.
CC(NC(=S)NCCN1CCOCC1)C12CC3CC(CC(C3)C1)C2 (stereo not given)	0.1	-20.6	0.553	-0.899	-0.1	-13.7	.
COC(=O)Cn1c(=NC(=O)c2cc(-c3cccs3)nc3ccccc23)sc2cc(S(N)(=O)=O)ccc21	0.2	9.4	1.88	-0.408	6.9	6.4	.
SMILES	S1P4 agonist	S1P3 antag	KCC2 mod	ROMK mod	RAM network inh	S1P4 antagonist	ROMK hit retest
COc1cc(CNCCSc2nnnn2C)cc(Br)c1OCc1ccc(F)cc1	-2.9	.	0.0455	-1.83	0.5	-11.7	.
COc1cc(NC(=O)c2ccc([N+](=O)[O-])o2)ccc1NC(=O)c1cccs1	-1.3	-15.8	-0.665	0.0463	5.9	16.5	.
COC(=O)c1cnc(Oc2ccc(NC(=O)NC(=O)c3ccccc3Cl)cc2)cc1C(F)(F)F	2.1	-2.5	1.01	.	.	4.4	.
COc1cccc(N/C(N)=N/c2nc(C(F)(F)F)cc(=O)[nH]2)c1	-1.2	-0.9	0.691	.	3.3	-5.6	.
COc1ccccc1-c1cc(C(=O)N2CCN(c3ccccc3OC)CC2)no1	0.4	-43.8	-1.2	3.27*	-0.6	-17.0	0.0853
O=C1CCC(c2ccccc2)(c2ccccc2)CC1	-1.4	4.8	0.0101	.	.	1.3	.
COCCCNC(=O)c1cn(CC(C)C)c(=O)c2c1c1ccccc1n2C	1.1	.	-0.746	-0.737	-0.8	-37.1	.
CCOCCCNC(=O)/C(C#N)=C/c1ccc(Cl)c([N+](=O)[O-])c1	-0.8	-4.0	0.214	-4.18*	3.5	-7.3	0.0333*
O=C(NCCN1CCOCC1)c1ccccc1[N+](=O)[O-]	-2.2	.	.	3.05*	0.0	4.4	0.0889
CCOC(=O)c1cccc(NC(=O)CCc2nc(-c3ccc(C)cc3)no2)c1	0.6	-4.5	0.78	.	5.3	-27.1	.
Cc1cn2c(-c3ccc(Cl)cc3)nnc2s1	4.9	-5.9	0.424	.	1.3	7.3	0.0708
CC(C)c1nc(SCC(=O)Nc2c[nH]c(=O)[nH]c2=O)c2cnn(-c3ccccc3)c2n1	0.6	-13.0	1.04	0.416*	2.5	7.4	0.0853
O=C(C1CCCO1)N1N=C(c2ccc(Br)cc2)CC1c1ccco1 (stereo not given)	0.3	-2.5	-0.623	-3.36*	0.8	-19.2	0.0585*
Cc1cc(C)cc(OCC(=O)OCC(=O)N2CC(=O)Nc3ccccc32)c1	3.2	-13.4	0.0305	0.638	6.0	-10.8	.
CN(Cc1ccccc1)c1ccc2nnc(-c3ccccc3)n2n1	0.0	1.1	-2.75	-3.73*	-2.3	14.1	0.0654*
O=C(COC(=O)/C=C/c1ccc(S(=O)(=O)N2CCOCC2)cc1)NCc1ccc(F)cc1	0.1	-5.3	-0.104	5.03*	3.5	15.3	0.0902
O=C(Nc1ccc(F)cc1)Nc1ccc(NC(=O)c2ccccc2O)cc1	0.0	6.6	0.0234	-11*	.	-1.5	0.0787
CCN(CC)c1ccc(/C=C/C(=O)c2cccnc2)cc1	2.0	-12.9	.	-0.651	3.7	4.3	.
Cc1nc2ccccc2n1CC(O)COc1ccccc1Cl (stereo not given)	-0.2	9.9	0.387	-1.6	6.1	-1.6	0.0573*
CCCCSc1nnc([C@H](C)NC(=O)OC(C)(C)C)o1	-0.8	7.5	0.227	.	-0.6	-2.7	.
